According to PubChem BioAssay (EPA / NIEHS):
Active and inactive are the calls of the source. The calls were made as follows: active = hit-call score of the fitted dose curve at least 0.9, where 1 is the maximum; inactive = score below 0.9.

Biological target: rat CYP2A1, Cyp2a1 (gene 24894) (UniProt P11711)
Assay: NVS_ADME_rCYP2A1: NovaScreen (NVS) CYP450-related Enzyme Activity (ADME) Assay for rat CYP2A1 (AID 2283114)
Protocol: NVS_ADME_rCYP2A1 is a biochemical, single-readout assay that uses extracted gene-proteins in a cell-free assay. Measurements were taken 0.75 hour after chemical dosing in a 96-well plate.NVS_ADME_rCYP2A1 is one of one assay component(s) measured or calculated from the NVS_ADME_rCYP2A1 assay. It is designed to make measurements of enzyme activity, a form of enzyme reporter, as detected with fluorescence intensity signals by Fluorescence technology.Data from the assay component NVS_ADME_rCYP2A1 was analyzed into 1 assay endpoint. This assay endpoint, NVS_ADME_rCYP2A1, was analyzed in the positive analysis fitting direction relative to Acetonitrile as the negative control and baseline of activity. Using a type of enzyme reporter, loss-of-signal activity can be used to understand changes in the enzymatic activity as they relate to the gene Cyp2a1. Furthermore, this assay endpoint can be referred to as a primary readout, because this assay has produced multiple assay endpoints where this one serves a enzymatic activity function. To generalize the intended target to other relatable targets, this assay endpoint is annotated to the cyp intended target family, where the subfamily is xenobiotic metabolism.
Binding assays used specific radioligands (tritiated, iodinated) with non-radioactive competitive displacement ligands in agonist or antagonist protocols (as indicated) and various reference compounds and inhibitors to titrate specific binding to receptors and transporters. Most enzyme assays (CYPs, kinases, phosphatases, proteases, HDACs) used recombinant protein and specific substrates (fluorescence mostly, some colorimetric and radioactive) and inhibitors, followed by a biochemical separation of substrate and product. All assays for the biochemical HTS were initially run in duplicate at a single concentration (10 uM for CYP450 assays and 25 uM for all others). Assay-chemical combinations meeting a pre-defined threshold (e.g., 30% inhibition and other criteria defined below) were then run in singleton concentration-response format with maximum concentration of 20 uM for CYPs and 50 uM for all others. Each assay was run with positive and negative controls, and concurrent controls on every plate. The follow-up (secondary) screen tested active chemical-pairs in concentration series, as well as a few additional assays not tested in the primary screen, some selected negative inactives, and several cases re-run in the concentration series for confirmatory purposes.

Sequence of rat CYP2A1, Cyp2a1 (gene 24894) (P11711 whole entry, looked up): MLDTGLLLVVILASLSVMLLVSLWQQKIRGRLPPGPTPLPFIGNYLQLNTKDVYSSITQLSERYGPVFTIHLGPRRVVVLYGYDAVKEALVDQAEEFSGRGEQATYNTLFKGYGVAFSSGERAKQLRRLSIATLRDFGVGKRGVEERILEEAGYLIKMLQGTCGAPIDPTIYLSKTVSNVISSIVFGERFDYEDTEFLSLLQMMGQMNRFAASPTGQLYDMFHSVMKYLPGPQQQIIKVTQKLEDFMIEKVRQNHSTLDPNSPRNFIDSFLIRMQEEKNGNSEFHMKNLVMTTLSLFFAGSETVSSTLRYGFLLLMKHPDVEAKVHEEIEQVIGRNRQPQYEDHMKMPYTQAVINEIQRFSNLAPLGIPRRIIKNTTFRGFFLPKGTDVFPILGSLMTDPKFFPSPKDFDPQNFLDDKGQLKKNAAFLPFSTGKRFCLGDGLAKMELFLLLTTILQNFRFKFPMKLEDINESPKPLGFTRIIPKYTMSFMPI

Row | Compound | AC50 | outcome
1 | CCOC(=O)CC(SP(=S)(OC)OC)C(=O)OCC (stereo not drawn) | 5.52 µM (active) | –
2 | CCOP(=S)(OCC)SCn1c(=O)oc2cc(Cl)ccc21 | 3.22 µM (active) | –
3 | CO/C=C(/C(=O)OC)c1ccccc1Oc1cc(Oc2ccccc2C#N)ncn1 | 3.83 µM (active) | –
4 | CC1COC(Cn2cncn2)(c2ccc(Oc3ccc(Cl)cc3)cc2Cl)O1 (stereo not drawn) | 0.14 µM (active) | –
5 | CC1=C(C(=O)Nc2ccccc2)SCCO1 | 6.72 µM (active) | –
6 | CN(C)C(=S)SSC(=S)N(C)C | 2.83 µM (active) | –
7 | CCOC(=O)C(Cl)Cc1cc(-n2nc(C)n(C(F)F)c2=O)c(F)cc1Cl (stereo not drawn) | – | inactive
8 | OC(c1ccc(Cl)cc1)(c1cncnc1)c1ccccc1Cl (stereo not drawn) | 4.33 µM (active) | –
9 | N#CC(CCc1ccc(Cl)cc1)(Cn1cncn1)c1ccccc1 (stereo not drawn) | – | inactive
10 | Cc1ccc(-c2c(Cl)nc(C#N)n2S(=O)(=O)N(C)C)cc1 | 7.38 µM (active) | –
11 | COC(=O)c1ccccc1C(=O)OC | – | inactive
12 | COc1ccc(C(c2ccc(OC)cc2)C(Cl)(Cl)Cl)cc1 | – | inactive
13 | CCCN(CCC)c1c([N+](=O)[O-])cc(S(N)(=O)=O)cc1[N+](=O)[O-] | 2.62 µM (active) | –
